PostGolgi yeast – phenotypic screen on post-Golgi transport, primary screen | actives 0.9% (n = 98,000) | AID 739, 2007 | inhibition, % at 10 µM | post-Golgi transport phenotypic cell assay;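 also: yeast cells grown in 1536-well plates; yeast grown about 18 h at 30C before absorbance read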
CYP2C9 inhib – blockers of cytochrome P450 2C9 activity – biochemical, luminescence, ADME assay, primary screen; inhibition, % at 5 µM; actives 20% (n = 96,000); CYP2C9 Supersomes, luciferin-H conversion; AID 777, 2007;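 active = blocking of liver enzyme CYP2C9 beyond about 50% at 5 µM, limit read from the data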
Target sequence (P11712 whole entry, looked up): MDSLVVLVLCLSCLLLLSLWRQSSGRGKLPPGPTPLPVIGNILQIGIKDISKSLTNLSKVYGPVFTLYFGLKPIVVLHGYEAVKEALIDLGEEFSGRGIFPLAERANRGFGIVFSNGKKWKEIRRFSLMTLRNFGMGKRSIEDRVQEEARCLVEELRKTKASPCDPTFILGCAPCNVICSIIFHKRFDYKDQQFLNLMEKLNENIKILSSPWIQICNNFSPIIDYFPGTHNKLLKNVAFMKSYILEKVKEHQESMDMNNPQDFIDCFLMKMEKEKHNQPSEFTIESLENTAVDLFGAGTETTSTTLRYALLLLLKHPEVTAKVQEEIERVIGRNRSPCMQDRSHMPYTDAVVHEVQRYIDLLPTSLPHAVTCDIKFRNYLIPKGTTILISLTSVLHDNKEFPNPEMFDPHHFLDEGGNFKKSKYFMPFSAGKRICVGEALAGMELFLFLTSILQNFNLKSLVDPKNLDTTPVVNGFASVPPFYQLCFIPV
PostGolgi ctrl – growth inhibition of yeast control strain, primary screen, counter-screen for post-Golgi transport modulator project | efflux-deficient yeast background strain, growth absorbance A615, 16 h | inhibition, % at 10 µM | actives 5% (n = 98,000) | AID 738, 2007
CYP2C19 inh – blockers of cytochrome P450 2C19 activity – biochemical, luminescence, ADME assay, primary screen | inhibition, % at 5 µM | actives 21% (n = 96,000) | P33261 | CYP2C19 Supersomes, luciferin-H EGE luminescence, 30 min | AID 778, 2007;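 active = CYP2C19 inhibition above a set limit at 5 µM in the primary screen, cut at about 50% in these data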;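 also: plate controls were negative control wells for no effect and 2.5 mM tranylcypromine positive control for full effect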
CYP2C19 activ – human CYP2C19 activators, primary screen, biochemical, luminescence | Cytochrome P450 2C19 (Homo sapiens), P33261 | recombinant CYP2C19, luciferin-H EGE luminescence; active compounds read high; 0 = fully inhibited enzyme, 1 = untreated enzyme | activation factor at 5 µM | 96,000 tested, under 10 active | AID 1025, 2008;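 active = activation factor of at least 2 at 5 µM in the primary screen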;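 also: 0 = wells with 2.5 mM tranylcypromine and 1 = vehicle-only wells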
CYP2C9 activ – human CYP2C9 activators, primary screen, biochemical, luminescence; Cytochrome P450 2C9 (Homo sapiens), P11712; recombinant CYP2C9, luciferin-H conversion; active compounds read high; factor 1 = untreated enzyme, 0 = blocked; activation factor at 5 µM; actives 1.4% (n = 96,000);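 active = activation factor of 2 or more for CYP2C9 at a 5 µM dose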;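 also: 0 = sulfaphenazole-blocked wells and 1 = vehicle-only wells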
Numbers without * were called inactive; . = not tested or not shown. Hits are enriched below; roughly 32% of the tested compounds scored in any of these assays. Rule as the data show it, unless noted: active = inhibition above about 30%; inactive = the rest.

SMILES	PostGolgi yeast	CYP2C9 inhib	PostGolgi ctrl	CYP2C19 inh	CYP2C19 activ	CYP2C9 activ
CC(C)c1ccc(CNc2cc(N3CCCC3)ccc2[N+](=O)[O-])cc1	2	53*	19	30	0.7	0.5
Cc1ccc(NC(=O)CSc2nnc(Cc3cccn3C)n2-c2ccc(F)cc2)c(C)c1	3	68*	11	22	0.8	0.3
Cc1cc2ncn(C3CC(=O)N(Cc4ccc(N5CCCC5=O)cc4)C3=O)c2cc1C (centres undefined)	1	37	9	30	0.7	0.6
Cc1onc(-c2c(F)cccc2Cl)c1C(=O)N1CCCc2ccccc21	12	26	-1	66*	0.3	0.7
CCNC(=O)COc1ccc(Br)cc1Cl	1	57*	-3	73*	0.3	0.4
CC(Sc1nnnn1-c1ccccc1)C(=O)Nc1ccc(Cl)cn1 (centres undefined)	1	80*	-3	87*	0.1	0.2
COC(=O)c1cc(Br)ccc1-c1ccc(/C=N/n2nnnc2N)o1	-2	38	6	56*	0.4	0.6
Cc1ccccc1N1CCN(C(=O)CCN2C(=O)c3ccccc3C2=O)CC1	14	11	25	14	0.9	0.9
O=C(Nc1c2c(nn1-c1ccc(F)cc1)CS(=O)(=O)C2)C12CC3CC(CC(C3)C1)C2	5	13	9	14	0.9	0.9
Cc1cc(C)n(-c2ccc(C(=O)Nc3ccc(S(=O)(=O)NCc4ccco4)cc3)cc2)n1	7	66*	12	24	0.8	0.3
Cc1ccc(S(=O)(=O)N(C)c2ccc(OCC(=O)O)cc2)cc1	1	34	-1	-1	1	0.7
N#Cc1nc(-c2ccccc2F)oc1NCc1ccccc1	0	66*	21	38	0.6	0.3
O=C(Nc1c(F)cccc1F)c1cnc(N2CCN(c3ccccn3)CC2)c2ccccc12	0	65*	6	36	0.6	0.4
N#Cc1c2c(c(=S)n(-c3ccccc3)c1N)CCCC2	17	57*	-1	22	0.8	0.4
COCCNS(=O)(=O)c1ccc(F)c(OC)c1	19	-10	5	10	0.9	1.1
COC(=O)c1ccc(S(=O)(=O)NCCSc2nnc3c4ccccc4n(C)c3n2)cc1	2	95*	21	68*	0.3	0.1
O=C1c2ccccc2C(Nc2ccc3c(c2)OCO3)N1Cc1ccc2c(c1)OCO2 (centres undefined)	4	97*	11	88*	0.1	0
COc1ccc(CCNC(=O)c2cnccn2)cc1	-10	7	-7	53*	0.5	0.9
COc1ccc2sc(N3C(=O)CC(Cc4cccc(C)c4)C3=O)nc2c1 (centres undefined)	3	26	-5	11	0.9	0.7
CCc1nc2oc3ccccc3c(=O)c2c(=O)n1-c1ccccc1	-6	-28	30*	10	0.9	1.3
COc1ccc(NC(=S)NCc2ccco2)c(OC)c1	-2	36	-1	81*	0.2	0.6
CCCc1ccc(-c2cc(C(=O)NCCc3ccc(S(N)(=O)=O)cc3)c3ccccc3n2)cc1	14	98*	5	45	0.6	0
O=[N+]([O-])c1ccc(N2CCN(S(=O)(=O)c3ccc(Cl)cc3)CC2)cc1NCC1CCCO1 (centres undefined)	-5	13	1	48	0.5	0.9
COc1ccc(Br)c(/C=N/NC(=O)COc2ccc(-c3ccccc3)cc2)c1	4	38	18	25	0.8	0.6
O=C(CNC(=O)Cc1ccccc1)NCC(=O)OCC(=O)c1cccc2ccccc12	-1	-257	-1	22	0.8	3.6*
SMILES	PostGolgi yeast	CYP2C9 inhib	PostGolgi ctrl	CYP2C19 inh	CYP2C19 activ	CYP2C9 activ
Cc1cccc(NS(=O)(=O)c2cc(C(=O)N3CCc4ccccc4C3)ccc2Cl)c1C	97*	58*	74*	36	0.6	0.4
CNC(=O)CCn1nc(-c2ccccc2)c2ccccc2c1=O	22	12	4	21	0.8	0.9
O=C(NCCc1ccccc1)c1cnc2sccn2c1=O	5	.	4	.	.	.
COCCCn1cnnc1SCC(=O)Nc1ccc(S(=O)(=O)N2CCCC2)cc1	7	19	6	18	0.8	0.8
CCCS(=O)(=O)N1CCC(C(=O)NC2CCCC(C)C2C)CC1 (centres undefined)	0	8	-7	36	0.6	0.9
O=C(NCCCn1ccnc1)c1ccncc1	8	57*	-3	45	0.6	0.4
O=C(Cn1c(=O)oc2cc(S(=O)(=O)N3CCCC3)ccc21)N1CCN(c2ccccn2)CC1	-4	37	12	4	1	0.6
CC1CCC(NC(=O)CN2CCCN(Cc3ccc(F)cc3Cl)C2=O)CC1 (centres undefined)	8	8	3	6	0.9	0.9
COc1ccccc1CC(=O)Nc1ccc(OC)c(OC)c1	7	-18	8	29	0.7	1.2
Cc1cccn2cc(CCNS(=O)(=O)c3ccc4c(c3)OCCO4)nc12	-9	-27	7	42	0.6	1.3
CSc1nc(NCC(C)C)nc(N2CCOCC2)n1	-3	4	8	49	0.5	1
O=C(CSCc1ccc(F)cc1)NCc1ccco1	5	40	6	70*	0.3	0.6
N#CC1=C(N)N(c2ccc(Oc3ccccc3)cc2)C(=O)C1	-4	52*	1	46	0.5	0.5
O=C(CSc1nnc(-c2ccco2)n1-c1ccccc1)NCc1ccc2c(c1)OCO2	-4	40	0	47	0.5	0.6
CC[N+](CC)(CC)C/C(N)=N/O	-4	0	-5	4	1	1
COc1ccc(Cl)cc1-c1n[nH]c(=S)n1C1CCCCC1	-1	14	18	80*	0.2	0.9
CC1CN(c2nc3c(c(=O)n(Cc4ccc(Cl)cc4)c(=O)n3C)n2C)CC(C)O1 (centres undefined)	-3	14	15	13	0.9	0.9
O=C(c1cc(-c2ccccc2)nc2ccccc12)N1CCN(c2ccccn2)CC1	-7	52*	12	37	0.6	0.5
Cc1ccc(C)c(OCC(O)CN2CCCCC2C)c1 (centres undefined)	1	-10	14	53*	0.5	1.1
O=C(c1ccccc1)N1CCN(CC#CC2(O)CCCCC2)CC1	11	-17	5	-10	1.1	1.2
Cc1cccc(N2CCN(C(=O)CSCc3c(C)noc3C)CC2)c1C	5	33	10	8	0.9	0.7
CCS(=O)(=O)c1ccc2oc(SCC(=O)NC(C)C3CC4CCC3C4)nc2c1 (centres undefined)	8	24	6	10	0.9	0.8
CCCNC(=O)c1ccccc1NC(=O)Nc1ccccc1C	-3	24	7	51*	0.5	0.8

High-throughput results deposited in PubChem by several laboratories.
